Rows were chosen to be rich in hits. Some 19% of all compounds tested hit in one or more screens of this group.
RORg inh: blocks mouse ROR gamma transcriptional activity; P51450; Drosophila S2 Gal4-RORgamma UAS-luciferase reporter, 20 h; Potency, µM (series often up to 53.6 µM), for the others: at the top dose activity change, negative = inhibition, most hits filed as inhibitors; actives 5.4% (n = 310,000); AID 2551; also: nearly all actives have a fitted effect of over 60% in size
Target sequence (P51450 whole entry, looked up, the tested form may be a part): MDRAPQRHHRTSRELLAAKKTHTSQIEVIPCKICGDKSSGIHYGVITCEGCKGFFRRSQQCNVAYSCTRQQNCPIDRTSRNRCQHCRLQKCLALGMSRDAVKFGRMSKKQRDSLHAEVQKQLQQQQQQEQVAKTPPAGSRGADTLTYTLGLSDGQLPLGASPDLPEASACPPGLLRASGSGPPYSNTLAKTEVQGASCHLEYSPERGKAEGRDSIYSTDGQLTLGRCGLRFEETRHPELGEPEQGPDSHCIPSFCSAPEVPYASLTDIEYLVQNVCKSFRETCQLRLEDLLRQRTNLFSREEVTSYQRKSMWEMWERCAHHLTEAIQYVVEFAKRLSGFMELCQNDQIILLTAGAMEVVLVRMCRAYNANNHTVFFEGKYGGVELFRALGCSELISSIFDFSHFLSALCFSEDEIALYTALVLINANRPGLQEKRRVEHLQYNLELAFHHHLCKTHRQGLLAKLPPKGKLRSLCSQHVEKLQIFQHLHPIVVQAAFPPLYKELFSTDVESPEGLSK
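A Gal4/UAS one-hybrid system in insect cells: metallothionein-promoter Gal4–ROR gamma fusion plus Photinus luciferase reporter. Copper sulfate 700 uM final, 20 hr ambient incubation, luminescent detection after 10 min with reagent.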
DT40 TDP1 CPT: growth inhibition of DT40 Tdp1-/-;hTDP1 cells with camptothecin (screen for TDP1 inhibitors); actives 12% (n = 420,000); Potency, µM (top dose mostly 46.2 µM), for inactives: top-dose activity change, negative = growth inhibition, usual class: inhibitors; chicken DT40 Tdp1-/-;hTDP1 cells + 20 nM CPT, ATP luminescence, 48 h; also: nearly all actives have a fitted effect of over 55% in size
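Cell growth measured by CellTiter-Glo luminescence after a minimum 48 h, 37 C compound exposure with 20 nM CPT in Tdp1-knockout DT40 cells stably expressing hTDP1, seeded 400/well; qHTS titration format.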
TDP1 block: inhibitors of human tyrosyl-DNA phosphodiesterase TDP1; Q9NUW8; recombinant TDP1, AlphaScreen DNA substrate cleavage; Potency, µM (titrated, usually from 130 µM), without a hit: at the top dose activity change, negative = inhibition, hits mostly inhibitors; actives 0.28% (n = 350,000); AID 485290; also: nearly all actives have a fitted effect of over 40% in size
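E. coli-derived human Tdp1, 1 nM final. Cpd preinc 15 min RT; substrate 15 nM final, 5 min RT; AS bead mix 10 ug/ml final, 10 min RT. Signal loss = tyrosine-FITC cleavage. No-enzyme wells = max signal.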
TDP1 cell noCPT: qHTS for Inhibitors of human tyrosyl-DNA phosphodiesterase 1 (TDP1): qHTS in cells in absence of CPT. DT40 Tdp1-/- hTDP1 cells, no CPT, ATP luminescence, 48 h. Potency, µM (top dose mostly 46.2 µM), for inactives: top-dose activity change, negative = growth inhibition, actives largely listed as inhibitors. actives 15% (n = 420,000). AID 686978, 2013; also: nearly all actives have a fitted effect of over 55% in size
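Seeded 400 DT40-hTDP1 cells/well (vehicle DMSO, no 20 nM CPT); pinned compounds; ≥48 hr at 37 °C; CellTiter-Glo luminescence as viability measure.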
Gal4-VP16 FLuc: inhibits Gal4-VP16 luciferase reporter, ROR gamma counter-screen; Drosophila S2 Gal4-VP16 UAS-luciferase, luminescence, 20 h; Potency, µM (highest dose often 53.6 µM), without a hit: at the highest dose activity, negative = inhibition, hits mostly inhibitors; actives 3.5% (n = 310,000); AID 2546;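 also: Gal4-VP16 expression switched on by copper sulfate through the metallothionein promoter; nearly all actives have a fitted effect of over 50% in size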
* marks the source's active call; other numbers are inactive results; ? = inconclusive; . = not tested or not shown; [ ] = remark or other dose. Calls follow the shape of the dose curve; as a rule, active = well fitted curve in the direction sought with a large enough effect; inconclusive = small, poorly fitted or top-dose-only effect, or another doubt; inactive = no such curve, though single readings can be large; an effect the other way counts as inactive or inconclusive. % is scaled to controls: 0 for no effect and ±100 for the full control effect; potency is read from the fitted curve at half-maximal effect.

SMILES	RORg inh	DT40 TDP1 CPT	TDP1 block	TDP1 cell noCPT	Gal4-VP16 FLuc
CCOc1ncccc1C(=O)NNC(=O)c1csc(N2CCOCC2)n1	.	26µM*	7%	?	.
O=C(Nc1c2c(nn1-c1ccc(Cl)cc1)CS(=O)(=O)C2)c1cccc(F)c1	.	21µM*	5%	18µM*	.
Cn1c(=O)c2c(nc(CN3CCN(C(c4ccccc4)c4ccccc4)CC3)n2CCCO)n(C)c1=O	?	?	.	21µM*	-4%
O=C(NCCc1ccc(Cl)cc1)c1ccc(Cn2c(=O)[nH]c3ccccc3c2=O)cc1	.	6.5µM*	28µM*	3.7µM*	.
C=C(C)CNC(=S)NNC(=O)CCn1c2ccc(Cl)cc2c2cc(Cl)ccc21	0.63µM*	?	0%	?	0.5µM*
CC(=O)C1=C(O)CCCC1=NCc1nc2ccccc2[nH]1	5%	2%	6%	?	-1%
CC(=O)NS(=O)(=O)c1ccc(NC(=S)Nc2ccccc2)cc1	-26%	-2%	3%	-18%	2%
CCc1cccc(C)c1Nc1c(-c2cccc(O)c2)nc2sccn12	.	15µM*	12%	16µM*	.
Cc1ccc(OCc2nc(-c3ccc(C(=O)N4CCN(c5cc(Cl)ccc5C)CC4)cc3)oc2C)cc1	.	23µM*	2%	12µM*	.
COc1cc([N+](=O)[O-])ccc1NC(=O)NCc1ccccn1	-35%	0%	5%	21%	9%
O=C(CSc1nnc(COc2cccc3cccnc23)o1)c1ccc(F)cc1	-36%	4.1µM*	0%	4.1µM*	-6%
COc1cc(OC)cc(C(=O)NCCCCc2ccccc2)c1	.	?	.	13µM*	.
Clc1ccc(-c2nc3ccc(Br)cn3c2Cc2ccsc2)cc1	.	16µM*	.	16µM*	.
COc1ccc(CN=C2NC(=O)CC(C(=O)Nc3cc(C)cc(C)c3)S2)cc1 (stereo unspecified)	?	8%	-3%	6%	-2%
Cc1cc2c(c(SCC(=O)NCc3ccc(Cl)cc3)n1)C(=O)OC2	-2%	-21%	3%	4%	1%
O=C(O)c1ccc(NC(=O)C2C3CCC(C3)C2C(=O)O)cc1 (stereo unspecified)	-6%	-14%	1%	-25%	-3%
Cn1cc(CN2CCc3c([nH]c4ccccc34)C2C(C)(C)C)cn1 (stereo unspecified)	15%	-4%	.	?	-9%
O=C(CSc1nc2ccccc2c(=O)n1CC1CCCO1)N1CCN(c2ccccc2)CC1 (stereo unspecified)	.	26µM*	.	23µM*	.
O=c1oc2ccccc2c(Nc2ccc(Cl)cc2)c1[N+](=O)[O-]	?	?	0%	13µM*	?
O=C(/C=C\c1ccco1)NC(=S)Nc1ccccc1O	22µM*	18µM*	3%	?	?
Cc1ccc(S(=O)(=O)NCCn2cnc([N+](=O)[O-])n2)cc1	-23%	2%	-3%	-13%	-2%
COc1ccc(S(=O)(=O)c2c(O)c3ccc(C(=O)NCc4ccc(F)cc4)cc3[nH]c2=O)cc1	.	7%	-10%	1%	.
Cc1c(C(=O)N/N=C/c2cccs2)nnn1-c1nonc1N	11µM*	11%	4%	-3%	?
O=C(CSc1nccc(=O)[nH]1)N1CCOCC1	0%	14%	4%[56.1 µM]	18%	-2%
COc1ccc(S(=O)(=O)N2CCOCC2)cc1NC(=O)CN1CCCC1	-5%	10%	6%	12%	-12%
SMILES	RORg inh	DT40 TDP1 CPT	TDP1 block	TDP1 cell noCPT	Gal4-VP16 FLuc
Nc1[nH]c2cc([N+](=O)[O-])ccc2c1-c1ccccn1	?	15µM*	7%	?	?
O=C(NC1CCN(Cc2ccccc2)CC1)c1ccc(Cl)cc1Cl	0%	2%	3%	?	-12%
C(=N\Nc1nc(N2CCCCC2)nc(N2CCCCC2)n1)/c1c[nH]c2ccccc12	2%	?	5%	16µM*	-4%
CC1CCCN(C(=O)COC(=O)CNC(=O)c2ccc(Br)cc2)C1 (stereo unspecified)	.	16%	.	5%	.
CCc1ccc(-n2ccc(=O)c(C(=O)O)n2)cc1	29%	10%	.	?	5%
COc1ccc(-c2cc(=O)c3c(O)c(OC)c(OC)c(OC)c3o2)cc1OC	-15%	?	18%[56.1 µM]	?	-5%
Cc1cc(C)c2nc(-c3ccccn3)cc(C(=O)N3CCCC3)c2c1	24%	?	6%	-20%	3%
CCN(CCCNC(=O)c1c(C)cc(=O)oc1C)c1cccc(C)c1	?	?	3%	-20%	-3%
COc1cc(Cl)c(C)cc1NC(=O)c1ccccc1NC(=O)CN1CCOCC1	-14%	2.6µM*	.	4.6µM*	-4%
NC(=S)N=Nc1c(O)n(CCCl)c2ccccc12	1µM*	13µM*	6%	2.6µM*	3.2µM*
COc1ccc(C(=O)NC(C)c2nnc(SCc3ccc(Cl)c(Cl)c3)n2C)cc1 (stereo unspecified)	15%	-24%	0%	-21%	-9%
COc1cccc(-n2nnc3c(sc4nc(C)cc(C)c43)c2=O)c1	.	-22%	0%	-15%	.
COc1ccc(-c2nc(CCNC(=O)Cc3ccc(F)cc3)cs2)cc1	.	15µM*	2%	18µM*	.
Cc1ccc(NC(=O)CSc2nc3nccnc3c(=O)n2CCc2c[nH]c3ccccc23)c(C)c1	.	12µM*	1%	12µM*	.
CCOC(=O)C1=C(CSc2nc3ccccc3s2)NC(=O)NC1c1ccc(OC)cc1 (stereo unspecified)	?	21µM*	4%	18µM*	-12%
COc1ccc(-c2ccc(C)cc2)cc1C1C2C=CCC(C)C2C(=O)N1Cc1ccccc1 (stereo unspecified)	41%	.	-4%	.	-13%
CCn1c(-c2cc(C3CC3)nc3ccccc23)n[nH]c1=S	?	-23%	5%	?	-17%
Cc1ccc(-c2csc(N3CCN(CCCn4c(C(F)(F)F)nc5ccccc54)CC3)n2)cc1	?	21µM*	.	15µM*	-2%
CN(CCCNC(=O)c1cn(C)c2ccc(S(=O)(=O)N(C)C)cc2c1=O)c1ccccc1	29%	18µM*	8%	?	-6%
CCn1c2ccccc2c2cc(NC(=O)CSc3nnc(-c4cccc(F)c4)o3)ccc21	-5%	16µM*	5%	15µM*	9%
C=CCN(CC=C)C(=S)NC(=O)c1ccc(-c2ccccc2)cc1	0.5µM*	5.8µM*	9%	6.5µM*	1µM*

Bioassay records as filed in PubChem.
